TEAD-YAP block = TEAD-YAP interaction inhibition. hit rate 1.4% among 640,000. HEK-TIYL cells, TEAD-Gal4/YAP UAS-luciferase luminescence. inhibition, % at 9.12 µM; in the data active = inhibition above about 32%
GPR151 ag = human GPR151 activation. Q8TDV0. PathHunter beta-arrestin GPR151 cells, luminescence. activation, % at 11.2 µM. hit rate 1% among 650,000. AID 1508602; in the data active = activation above about 4.9%
FBW7 act = activators of human E3 ligase FBW7; hit rate 0.13% among 650,000; normalized activity (activation), % at 26.1 µM; Q969H0; AlphaScreen FBW7–phospho-cyclin E peptide binding, activator screen; in the data active = normalized activity above about 1.9%;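 also: purified mutant Fbw7 with reduced substrate affinity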
MITF inh = human MITF inhibition, primary screen; inhibition, % at 2.6 µM; AID 1259374; O75030; hit rate 0.91% among 650,000; AlphaScreen MITF homodimerization, bead proximity signal; in the data active = inhibition above about 50%
GPR151 confirm = human GPR151 activation, confirmation screen; shares compounds with GPR151 ag; GPR151 PathHunter beta-arrestin cells, luminescence, 90 min; % of EA-reagent control over plate median; activation, % at 11.2 µM; 6,700 tested, under 10 active; AID 1508609;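 active = mean percent activation across replicates above the confirmation screen cutoff of 4.91%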
GPR119 counter = counter-screen for GPR151 activators: effect on human GPR119. shares compounds with GPR151 ag. hit rate 0.3% among 6,700. activation, % at 11.2 µM. AID 1508611. GPR119 PathHunter beta-arrestin cells, luminescence, 90 min; 0 = compound-well median, 100 = enzyme-acceptor control;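 active = mean percent activation in the counterscreen above 29.09%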;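 also: counterscreen on off-target GPR119 to flag nonselective hits from the GPR151 activator screen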
Target sequence (Q8TDV5 whole entry, looked up): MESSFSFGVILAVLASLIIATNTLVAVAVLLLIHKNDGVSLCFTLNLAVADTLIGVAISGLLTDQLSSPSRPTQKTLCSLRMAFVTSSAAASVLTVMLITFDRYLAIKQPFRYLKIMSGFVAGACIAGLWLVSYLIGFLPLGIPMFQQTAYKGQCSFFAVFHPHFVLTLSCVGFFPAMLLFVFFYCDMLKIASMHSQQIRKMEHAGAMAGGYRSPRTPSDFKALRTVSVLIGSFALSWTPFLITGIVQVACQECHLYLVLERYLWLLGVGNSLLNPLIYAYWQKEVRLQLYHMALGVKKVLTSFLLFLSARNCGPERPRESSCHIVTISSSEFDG
Large screens that a line does not name were inactive (follow-up assays come after a bar, where shown); ! = not confirmed by another sample. Hits are enriched below; roughly 3.5% of the tested compounds scored in any of these assays.

O=C(Nc1ccccc1C(=O)c1ccccc1)c1ccc(Nc2nc(-c3ccccc3)c3cc(Cl)ccc3n2)cc1	GPR151 ag 8.5 | GPR151 confirm inactive | GPR119 counter inactive
COc1ccccc1CN1C[C@@H]2C[C@@H](c3cccc(SC)c3)N3CCC[C@@]23C1=O	GPR151 ag 6.5 | GPR151 confirm inactive | GPR119 counter inactive
CCC1=Nc2cc(C(=O)NCCCN3CCOCC3)ccc2Sc2ccccc21	none
Cc1ccc(S(=O)(=O)Nc2cccc(Cl)c2)cc1N	none
CC(C)CC(NC(=O)C1CCC(C)CC1)C(=O)Nc1cccnc1 (stereo not drawn)	GPR151 ag 7.4 | GPR151 confirm inactive | GPR119 counter inactive
Cn1c(=O)c2c(ncn2CC(O)CN2C(=O)c3ccccc3S2(=O)=O)n(C)c1=O (stereo not drawn)	GPR151 ag 6.0 | GPR151 confirm inactive | GPR119 counter inactive
CCCC1CCC(c2ccc(C(=O)Nc3ccccc3I)cc2)CC1 (stereo not drawn)	none
CS(=O)(=O)N(CC(=O)Nc1ccc(F)c(Cl)c1)c1ccc(F)c(Cl)c1	none
CCC(C)OC(=O)C1=C(C)NC2=C(C(=O)CC(c3ccc(OC)cc3)C2)C1c1cc(OC)c(OC)cc1Br (stereo not drawn)	GPR151 ag 7.5 | GPR151 confirm inactive | GPR119 counter inactive
Cc1ccc(CNS(=O)(=O)c2cc(C(=O)Nc3ccc(C(C)C)cc3)ccc2F)cc1	GPR151 ag 5.8 | GPR151 confirm inactive | GPR119 counter inactive
COc1ccc(-n2nc3c(c2NC(=O)c2cccc(OC)c2)CSC3)cc1	GPR151 ag 6.1 | GPR151 confirm inactive | GPR119 counter inactive
CCOC(=O)c1[nH]c(C)c(C(=O)Nc2ccccc2F)c1C	none
CCOC(=O)c1cc2occc2n1CC(=O)N1CCCC1	GPR151 ag 7.4 | GPR151 confirm inactive | GPR119 counter inactive
COc1cccc(-c2nc(SCC(=O)O)c3c(=O)n(C)c(=O)n(C)c3n2)c1	GPR151 ag 11.6 | GPR151 confirm inactive | GPR119 counter inactive
Cc1ccc2c(c1)cc(CN(Cc1cccs1)C(=O)C1CC1)c1nnnn12	GPR151 ag 5.4 | GPR151 confirm inactive | GPR119 counter inactive
COC(=O)COc1cccc2c(=O)n(CC(=O)Nc3ccc4c(c3)OCCO4)ccc12	none
CC(C)(C)NCC(=O)Nc1c2c(nc3c1CCC3)CCC2	none
CCCN1CCC(C(=O)Nc2ccccc2-c2cccc(OC)c2)CC1	none
Cc1ccc(C2C3C(=O)N(C)C(=O)C3ON2c2ccccc2)cc1 (stereo not drawn)	GPR151 ag 9.3 | GPR151 confirm inactive | GPR119 counter inactive
Cc1ccc2nc(C)c3c(c2c1)OC(CBr)C3 (stereo not drawn)	none
CCCCCc1nnc2n1N=C(c1ccc(Cl)cc1)CS2	none
O=C(Nc1ccc(NCN2C(=O)c3ccc([N+](=O)[O-])cc3C2=O)cc1)c1ccccc1	none
COc1ccc(CNc2nccn3c(-c4cccc(C(C)=O)c4)cnc23)cc1	none
CCOc1cccc(OCCCNC(C)CC)c1 (stereo not drawn)	none
COc1cc(OC)nc(CSCC(=O)N2CCN(CC(=O)N3CCOCC3)CC2)n1	GPR151 ag 5.2 | GPR151 confirm inactive | GPR119 counter inactive
CCOC(=O)c1c(NC(=O)CSc2nnc(CNC(=O)c3cc(OC)cc(OC)c3)n2-c2cccc(Cl)c2)sc2c1CCC2	none
CCN1CCN(C(=O)CN(C)S(=O)(=O)c2ccc(Cl)cc2)CC1	GPR151 ag 20 | GPR151 confirm inactive | GPR119 counter inactive
COc1cc(C2CC(=O)Nc3cc(C)c(C)cc32)cc(OC)c1OC (stereo not drawn)	TEAD-YAP block 49, GPR151 ag 13 | GPR151 confirm inactive | GPR119 counter inactive
Cc1[nH]c2ccccc2c1C(=O)COC(=O)CNC(=O)c1ccc(Br)o1	none
COC(=O)c1ccccc1NC(=O)N(c1ccccc1)C(C)C	none
COc1ccc(NC(=O)COc2ccc(C)cc2C)c(OC)c1	GPR151 ag 7.9 | GPR151 confirm inactive | GPR119 counter inactive
COCCNC(=O)c1sc2ncnc(N3CCc4ccccc4C3)c2c1C	GPR151 ag 5.3 | GPR151 confirm inactive | GPR119 counter inactive
COC(=O)c1ccccc1NC(=O)CSc1nnc(-c2ccco2)o1	GPR151 ag 8.3 | GPR151 confirm inactive | GPR119 counter inactive
CCCCNC(=O)C1C2C=CC3(CN(Cc4ccccc4Cl)C(=O)C13)O2 (stereo not drawn)	GPR151 ag 5.7 | GPR151 confirm inactive | GPR119 counter inactive
CCOc1cnc(C(=O)NNC(=O)c2ccc(S(=O)(=O)N(C)C)cc2)o1	GPR151 ag 6.0 | GPR151 confirm inactive | GPR119 counter inactive
Oc1ccc(CCNc2nc(Nc3ccncc3)nc3nc[nH]c23)cc1	none
O=[N+]([O-])c1cccnc1NCC1COc2ccccc2O1 (stereo not drawn)	none
O=C(CCCCCn1c(SCc2ccccc2Cl)nc2ccsc2c1=O)NCCc1ccccc1	none
Cn1c(=O)c2c(ncn2CC(=O)Nc2ccccc2)n(C)c1=O	none
COc1ccc(CCNc2cc(C)nc(Nc3ccc4ncccc4c3)n2)cc1	TEAD-YAP block 47, GPR151 ag 7.0 | GPR151 confirm inactive | GPR119 counter inactive
CC(=O)Nc1ccccc1NC(=O)C(C)Oc1cccc(C)c1 (stereo not drawn)	GPR151 ag 27 | GPR151 confirm inactive | GPR119 counter inactive
O=C(COC(=O)c1cc(S(=O)(=O)N2CCOCC2)ccc1F)Nc1cccc(F)c1	GPR151 ag 6.5 | GPR151 confirm inactive | GPR119 counter inactive
COc1ccc(C)cc1Nc1nnc(C(C)(C)C)c(=O)[nH]1	none
COc1ccc(NC(=O)C2C3C=CC4(O3)C2C(=O)N(C(C)CCc2ccccc2)C4C(=O)NC2CCCC(C)C2C)cc1 (stereo not drawn)	GPR151 ag 7.0 | GPR151 confirm inactive | GPR119 counter inactive
O=C(NCc1ccccc1)c1noc2c1COc1ccccc1-2	none
S=C(Nc1ccc2c(c1)OCO2)N1CCN(c2ncccn2)CC1	GPR151 ag 6.6 | GPR151 confirm inactive | GPR119 counter inactive
O=S(=O)(NCc1cccnc1)c1ccc(Cl)cc1	none
O=C(O)CCC/C=C\C[C@@H]1[C@@H](/C=C/[C@H](O)CCc2ccccc2)[C@H](O)C[C@@H]1O	GPR151 ag 5.6 (no result: TEAD-YAP block, FBW7 act) | GPR151 confirm inactive | GPR119 counter inactive
O=C(NNc1cccc(Cl)c1)C(=O)n1ccc2ccccc21	none
COc1ccc(OC)c(/C=C2\C(C)=C(C#N)c3nc(N)c(C#N)c(C)c32)c1	GPR151 ag 7.2 | GPR151 confirm inactive | GPR119 counter inactive
NS(=O)(=O)c1ccc(CCNC(=O)c2cccc(C#CC3(O)CCCCC3)c2)cc1	GPR151 ag 5.0 | GPR151 confirm inactive | GPR119 counter inactive
N#Cc1c(C(F)(F)F)cc(-c2cccs2)nc1SCC(=O)N1CCOCC1	none
Cc1nc2nc(C)c(CCC(=O)Nc3ccc(Br)cc3)c(C)n2n1	none

Screening data (PubChem BioAssay)
